# Assays:
# [1] = biological target: Tyrosine-protein kinase CSK (Homo sapiens) (UniProt P41240); conditions: at 1 µM;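 note: each value is an averaged inhibition reading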
# [2] = biological target: T1, Discoidin domain-containing receptor 2 (Homo sapiens) (UniProt Q16832); conditions: at 0.1 µM
# T1 sequence (whole entry): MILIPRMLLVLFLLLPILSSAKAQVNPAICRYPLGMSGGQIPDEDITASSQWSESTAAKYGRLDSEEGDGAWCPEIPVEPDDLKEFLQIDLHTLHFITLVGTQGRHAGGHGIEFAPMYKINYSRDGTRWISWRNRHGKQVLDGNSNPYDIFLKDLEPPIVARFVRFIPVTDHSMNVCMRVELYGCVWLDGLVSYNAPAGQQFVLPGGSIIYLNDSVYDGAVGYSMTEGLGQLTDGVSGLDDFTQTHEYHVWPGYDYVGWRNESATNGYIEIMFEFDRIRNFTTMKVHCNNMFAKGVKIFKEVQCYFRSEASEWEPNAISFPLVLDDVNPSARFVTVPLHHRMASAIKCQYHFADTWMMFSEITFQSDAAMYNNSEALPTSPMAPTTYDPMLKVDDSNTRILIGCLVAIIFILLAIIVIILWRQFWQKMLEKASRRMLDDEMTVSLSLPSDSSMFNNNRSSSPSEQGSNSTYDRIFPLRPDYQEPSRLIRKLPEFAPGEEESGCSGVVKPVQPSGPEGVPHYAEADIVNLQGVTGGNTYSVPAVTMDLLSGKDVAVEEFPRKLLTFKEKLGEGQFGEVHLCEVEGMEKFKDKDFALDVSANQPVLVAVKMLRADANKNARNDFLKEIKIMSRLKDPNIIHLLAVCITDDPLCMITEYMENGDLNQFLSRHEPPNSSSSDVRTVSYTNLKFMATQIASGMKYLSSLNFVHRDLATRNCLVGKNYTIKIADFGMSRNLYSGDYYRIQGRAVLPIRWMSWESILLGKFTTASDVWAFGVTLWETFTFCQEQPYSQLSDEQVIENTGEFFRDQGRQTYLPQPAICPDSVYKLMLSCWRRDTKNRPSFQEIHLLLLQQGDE
# [3] = biological target: T1, Discoidin domain-containing receptor 2 (Homo sapiens); conditions: at 1 µM
# [4] = biological target: Epidermal growth factor receptor (Homo sapiens) (UniProt P00533); conditions: at 0.1 µM
# [5] = biological target: Epidermal growth factor receptor (Homo sapiens) (UniProt P00533); conditions: at 1 µM
# [6] = tested on: Epidermal growth factor receptor (Homo sapiens), P00533 [L858R]; conditions: at 0.1 µM
# Chain of Epidermal growth factor receptor (Homo sapiens), P00533 [L858R] (P00533 whole entry L858R): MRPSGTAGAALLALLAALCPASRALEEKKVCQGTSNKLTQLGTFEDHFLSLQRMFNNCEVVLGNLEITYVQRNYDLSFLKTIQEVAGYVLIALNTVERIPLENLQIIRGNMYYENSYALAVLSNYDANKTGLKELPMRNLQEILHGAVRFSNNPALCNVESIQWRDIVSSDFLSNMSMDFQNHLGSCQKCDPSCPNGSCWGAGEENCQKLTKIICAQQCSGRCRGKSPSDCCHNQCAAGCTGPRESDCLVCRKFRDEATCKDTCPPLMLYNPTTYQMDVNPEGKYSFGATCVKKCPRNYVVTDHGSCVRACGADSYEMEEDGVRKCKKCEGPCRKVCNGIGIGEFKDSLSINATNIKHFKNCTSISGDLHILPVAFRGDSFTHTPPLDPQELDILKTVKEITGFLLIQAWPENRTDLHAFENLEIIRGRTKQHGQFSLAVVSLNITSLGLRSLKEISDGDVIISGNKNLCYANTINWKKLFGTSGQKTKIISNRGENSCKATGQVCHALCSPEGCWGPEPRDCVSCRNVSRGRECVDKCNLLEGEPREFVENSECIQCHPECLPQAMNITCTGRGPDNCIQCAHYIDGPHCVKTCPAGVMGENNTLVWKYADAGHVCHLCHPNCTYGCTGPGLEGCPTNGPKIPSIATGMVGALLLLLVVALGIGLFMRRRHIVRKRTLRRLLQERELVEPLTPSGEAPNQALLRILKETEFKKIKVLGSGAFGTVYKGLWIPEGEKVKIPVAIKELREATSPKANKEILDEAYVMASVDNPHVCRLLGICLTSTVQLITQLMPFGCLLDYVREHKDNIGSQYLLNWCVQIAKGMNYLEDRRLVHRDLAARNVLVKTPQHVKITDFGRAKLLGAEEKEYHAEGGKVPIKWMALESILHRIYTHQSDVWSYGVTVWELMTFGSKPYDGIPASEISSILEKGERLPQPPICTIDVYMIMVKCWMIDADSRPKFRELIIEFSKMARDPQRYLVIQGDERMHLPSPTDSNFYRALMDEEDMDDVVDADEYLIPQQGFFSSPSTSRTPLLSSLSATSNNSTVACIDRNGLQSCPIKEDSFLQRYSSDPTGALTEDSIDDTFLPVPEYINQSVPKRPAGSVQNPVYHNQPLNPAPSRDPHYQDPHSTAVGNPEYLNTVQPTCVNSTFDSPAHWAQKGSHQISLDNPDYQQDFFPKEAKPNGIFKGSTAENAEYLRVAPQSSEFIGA
# [7] = tested on: Epidermal growth factor receptor (Homo sapiens), P00533 [L858R]; conditions: at 1 µM
# [8] = tested on: Epidermal growth factor receptor (Homo sapiens), P00533 [L861Q]; conditions: at 0.1 µM
# Chain of Epidermal growth factor receptor (Homo sapiens), P00533 [L861Q] (P00533 whole entry L861Q): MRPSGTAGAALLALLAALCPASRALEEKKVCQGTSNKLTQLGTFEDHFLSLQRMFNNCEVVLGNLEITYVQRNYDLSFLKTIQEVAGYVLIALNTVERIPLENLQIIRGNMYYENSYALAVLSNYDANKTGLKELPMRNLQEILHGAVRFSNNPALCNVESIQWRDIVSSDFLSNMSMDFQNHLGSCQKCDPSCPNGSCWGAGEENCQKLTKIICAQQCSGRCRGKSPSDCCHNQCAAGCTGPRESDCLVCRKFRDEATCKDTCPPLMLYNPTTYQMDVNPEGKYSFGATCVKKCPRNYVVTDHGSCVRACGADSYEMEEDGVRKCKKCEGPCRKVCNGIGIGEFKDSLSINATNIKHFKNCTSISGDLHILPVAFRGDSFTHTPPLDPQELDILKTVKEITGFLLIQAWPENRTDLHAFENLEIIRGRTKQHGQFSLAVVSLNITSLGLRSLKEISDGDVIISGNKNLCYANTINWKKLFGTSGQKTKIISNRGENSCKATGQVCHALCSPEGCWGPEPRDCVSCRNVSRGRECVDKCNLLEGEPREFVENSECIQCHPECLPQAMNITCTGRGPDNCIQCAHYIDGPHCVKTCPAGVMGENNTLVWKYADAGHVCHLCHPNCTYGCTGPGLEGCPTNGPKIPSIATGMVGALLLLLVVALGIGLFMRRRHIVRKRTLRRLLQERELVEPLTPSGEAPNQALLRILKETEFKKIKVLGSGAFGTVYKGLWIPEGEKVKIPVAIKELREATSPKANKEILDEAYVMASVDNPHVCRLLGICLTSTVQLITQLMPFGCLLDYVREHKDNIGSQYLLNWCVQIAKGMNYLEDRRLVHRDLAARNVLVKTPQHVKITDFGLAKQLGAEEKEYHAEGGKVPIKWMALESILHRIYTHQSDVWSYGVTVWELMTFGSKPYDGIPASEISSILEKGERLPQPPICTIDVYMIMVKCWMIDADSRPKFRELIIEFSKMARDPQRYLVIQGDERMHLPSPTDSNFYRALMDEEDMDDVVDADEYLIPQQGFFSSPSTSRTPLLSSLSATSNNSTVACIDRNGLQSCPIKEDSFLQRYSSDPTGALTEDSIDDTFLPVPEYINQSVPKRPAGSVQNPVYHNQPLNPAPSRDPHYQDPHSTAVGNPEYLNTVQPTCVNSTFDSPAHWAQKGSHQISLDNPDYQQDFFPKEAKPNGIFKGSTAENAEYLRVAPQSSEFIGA
# [9] = tested on: Epidermal growth factor receptor (Homo sapiens), P00533 [L861Q]; conditions: at 1 µM
# [10] = tested on: Epidermal growth factor receptor (Homo sapiens), P00533 [T790M]; conditions: at 0.1 µM
# Chain of Epidermal growth factor receptor (Homo sapiens), P00533 [T790M] (P00533 whole entry T790M): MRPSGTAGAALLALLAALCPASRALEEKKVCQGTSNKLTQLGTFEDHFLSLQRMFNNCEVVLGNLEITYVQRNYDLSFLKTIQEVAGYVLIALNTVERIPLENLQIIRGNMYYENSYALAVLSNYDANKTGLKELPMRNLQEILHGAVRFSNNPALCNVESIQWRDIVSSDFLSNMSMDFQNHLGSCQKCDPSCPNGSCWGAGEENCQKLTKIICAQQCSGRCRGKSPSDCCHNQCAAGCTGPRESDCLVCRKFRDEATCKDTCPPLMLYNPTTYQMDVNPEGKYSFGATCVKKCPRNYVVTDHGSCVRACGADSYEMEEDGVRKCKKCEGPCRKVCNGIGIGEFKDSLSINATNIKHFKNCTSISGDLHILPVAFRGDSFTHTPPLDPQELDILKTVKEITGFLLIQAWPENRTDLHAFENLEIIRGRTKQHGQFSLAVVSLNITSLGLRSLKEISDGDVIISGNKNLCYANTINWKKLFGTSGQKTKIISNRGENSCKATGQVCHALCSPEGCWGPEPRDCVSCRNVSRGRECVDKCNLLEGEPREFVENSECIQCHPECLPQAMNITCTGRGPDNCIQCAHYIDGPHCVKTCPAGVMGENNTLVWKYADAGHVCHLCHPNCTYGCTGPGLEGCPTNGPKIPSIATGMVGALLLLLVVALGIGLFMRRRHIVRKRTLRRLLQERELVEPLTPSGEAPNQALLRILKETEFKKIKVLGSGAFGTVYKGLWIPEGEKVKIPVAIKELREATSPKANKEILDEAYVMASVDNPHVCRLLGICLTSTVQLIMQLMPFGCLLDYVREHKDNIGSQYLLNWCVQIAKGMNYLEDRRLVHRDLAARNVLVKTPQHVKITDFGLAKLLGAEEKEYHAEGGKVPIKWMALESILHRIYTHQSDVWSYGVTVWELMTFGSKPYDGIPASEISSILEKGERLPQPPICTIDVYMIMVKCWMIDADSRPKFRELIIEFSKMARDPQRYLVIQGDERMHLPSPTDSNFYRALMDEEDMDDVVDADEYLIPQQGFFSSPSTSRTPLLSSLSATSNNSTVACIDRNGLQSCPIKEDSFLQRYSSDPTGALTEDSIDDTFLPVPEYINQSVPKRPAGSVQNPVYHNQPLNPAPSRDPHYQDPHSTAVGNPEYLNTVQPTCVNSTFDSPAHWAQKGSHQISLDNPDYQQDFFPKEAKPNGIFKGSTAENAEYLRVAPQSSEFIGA
# [11] = tested on: Epidermal growth factor receptor (Homo sapiens), P00533 [T790M]; conditions: at 1 µM
# [12] = tested on: Epidermal growth factor receptor (Homo sapiens), P00533 [L858R,T790M]; conditions: at 0.1 µM
# [13] = tested on: Epidermal growth factor receptor (Homo sapiens), P00533 [L858R,T790M]; conditions: at 1 µM
# [14] = biological target: Ephrin type-A receptor 2 (Homo sapiens) (UniProt P29317); conditions: at 0.1 µM
# Chain of Ephrin type-A receptor 2 (Homo sapiens) (P29317 whole entry): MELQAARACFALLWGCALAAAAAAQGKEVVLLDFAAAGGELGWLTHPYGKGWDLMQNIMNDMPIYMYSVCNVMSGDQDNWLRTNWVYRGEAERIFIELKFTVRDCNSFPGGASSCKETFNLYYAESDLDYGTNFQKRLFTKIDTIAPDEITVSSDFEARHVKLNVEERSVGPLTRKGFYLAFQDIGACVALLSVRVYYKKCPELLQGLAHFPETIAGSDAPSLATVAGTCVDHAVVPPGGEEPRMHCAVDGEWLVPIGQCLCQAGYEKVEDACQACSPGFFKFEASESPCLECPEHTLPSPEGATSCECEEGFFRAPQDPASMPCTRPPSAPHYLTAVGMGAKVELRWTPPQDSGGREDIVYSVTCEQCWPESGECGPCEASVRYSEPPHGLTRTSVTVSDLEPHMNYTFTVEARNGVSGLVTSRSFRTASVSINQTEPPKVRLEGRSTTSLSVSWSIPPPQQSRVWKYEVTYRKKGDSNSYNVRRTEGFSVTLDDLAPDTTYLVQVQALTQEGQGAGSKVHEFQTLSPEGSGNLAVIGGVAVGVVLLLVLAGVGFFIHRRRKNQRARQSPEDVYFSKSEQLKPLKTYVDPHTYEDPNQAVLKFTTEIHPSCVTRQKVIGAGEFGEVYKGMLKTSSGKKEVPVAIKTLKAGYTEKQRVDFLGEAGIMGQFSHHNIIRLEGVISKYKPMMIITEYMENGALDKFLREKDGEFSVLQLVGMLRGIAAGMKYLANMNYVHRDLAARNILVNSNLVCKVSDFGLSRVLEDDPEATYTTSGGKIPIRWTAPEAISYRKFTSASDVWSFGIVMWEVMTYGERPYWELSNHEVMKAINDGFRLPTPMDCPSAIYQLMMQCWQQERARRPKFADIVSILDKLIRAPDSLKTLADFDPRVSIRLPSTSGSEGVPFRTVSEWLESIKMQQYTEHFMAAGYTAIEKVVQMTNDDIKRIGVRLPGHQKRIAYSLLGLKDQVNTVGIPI
# [15] = biological target: Ephrin type-A receptor 2 (Homo sapiens) (UniProt P29317); conditions: at 1 µM
# [16] = biological target: T2, Ephrin type-A receptor 3 (Homo sapiens) (UniProt P29320); conditions: at 0.1 µM
# T2 sequence (whole entry): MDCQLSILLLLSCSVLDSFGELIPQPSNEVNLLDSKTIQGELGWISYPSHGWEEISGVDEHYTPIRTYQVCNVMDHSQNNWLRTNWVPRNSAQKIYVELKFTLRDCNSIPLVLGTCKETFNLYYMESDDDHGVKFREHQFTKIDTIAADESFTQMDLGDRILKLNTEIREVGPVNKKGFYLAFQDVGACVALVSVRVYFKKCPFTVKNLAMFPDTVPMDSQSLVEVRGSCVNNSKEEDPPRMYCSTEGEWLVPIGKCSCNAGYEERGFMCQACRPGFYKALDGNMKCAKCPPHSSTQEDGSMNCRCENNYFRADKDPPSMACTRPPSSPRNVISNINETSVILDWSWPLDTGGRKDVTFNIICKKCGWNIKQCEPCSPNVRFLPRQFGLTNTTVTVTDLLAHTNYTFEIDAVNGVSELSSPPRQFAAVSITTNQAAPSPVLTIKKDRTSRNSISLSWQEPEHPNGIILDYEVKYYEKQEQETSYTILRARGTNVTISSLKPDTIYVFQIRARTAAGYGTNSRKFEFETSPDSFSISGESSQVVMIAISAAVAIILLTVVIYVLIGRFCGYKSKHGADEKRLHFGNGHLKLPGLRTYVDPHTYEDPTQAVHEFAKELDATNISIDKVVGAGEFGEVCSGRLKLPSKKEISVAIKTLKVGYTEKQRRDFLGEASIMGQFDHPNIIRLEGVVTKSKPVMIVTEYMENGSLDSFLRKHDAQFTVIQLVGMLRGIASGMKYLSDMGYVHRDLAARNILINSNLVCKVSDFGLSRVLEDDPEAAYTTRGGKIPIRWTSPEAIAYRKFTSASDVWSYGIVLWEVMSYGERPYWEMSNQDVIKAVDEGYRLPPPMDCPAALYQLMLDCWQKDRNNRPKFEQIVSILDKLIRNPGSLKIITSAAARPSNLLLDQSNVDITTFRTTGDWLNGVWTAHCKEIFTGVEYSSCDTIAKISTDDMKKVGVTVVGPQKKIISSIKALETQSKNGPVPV
# [17] = biological target: T2, Ephrin type-A receptor 3 (Homo sapiens); conditions: at 1 µM
# [18] = biological target: Ephrin type-A receptor 4 (Homo sapiens) (UniProt P54764); conditions: at 0.1 µM
# [19] = biological target: T3, Ephrin type-B receptor 2 (Homo sapiens) (UniProt P29323); conditions: at 0.1 µM;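 note: reported as mean inhibition of EPHB2, from the GSK PKIS dataset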
# T3 sequence (whole entry): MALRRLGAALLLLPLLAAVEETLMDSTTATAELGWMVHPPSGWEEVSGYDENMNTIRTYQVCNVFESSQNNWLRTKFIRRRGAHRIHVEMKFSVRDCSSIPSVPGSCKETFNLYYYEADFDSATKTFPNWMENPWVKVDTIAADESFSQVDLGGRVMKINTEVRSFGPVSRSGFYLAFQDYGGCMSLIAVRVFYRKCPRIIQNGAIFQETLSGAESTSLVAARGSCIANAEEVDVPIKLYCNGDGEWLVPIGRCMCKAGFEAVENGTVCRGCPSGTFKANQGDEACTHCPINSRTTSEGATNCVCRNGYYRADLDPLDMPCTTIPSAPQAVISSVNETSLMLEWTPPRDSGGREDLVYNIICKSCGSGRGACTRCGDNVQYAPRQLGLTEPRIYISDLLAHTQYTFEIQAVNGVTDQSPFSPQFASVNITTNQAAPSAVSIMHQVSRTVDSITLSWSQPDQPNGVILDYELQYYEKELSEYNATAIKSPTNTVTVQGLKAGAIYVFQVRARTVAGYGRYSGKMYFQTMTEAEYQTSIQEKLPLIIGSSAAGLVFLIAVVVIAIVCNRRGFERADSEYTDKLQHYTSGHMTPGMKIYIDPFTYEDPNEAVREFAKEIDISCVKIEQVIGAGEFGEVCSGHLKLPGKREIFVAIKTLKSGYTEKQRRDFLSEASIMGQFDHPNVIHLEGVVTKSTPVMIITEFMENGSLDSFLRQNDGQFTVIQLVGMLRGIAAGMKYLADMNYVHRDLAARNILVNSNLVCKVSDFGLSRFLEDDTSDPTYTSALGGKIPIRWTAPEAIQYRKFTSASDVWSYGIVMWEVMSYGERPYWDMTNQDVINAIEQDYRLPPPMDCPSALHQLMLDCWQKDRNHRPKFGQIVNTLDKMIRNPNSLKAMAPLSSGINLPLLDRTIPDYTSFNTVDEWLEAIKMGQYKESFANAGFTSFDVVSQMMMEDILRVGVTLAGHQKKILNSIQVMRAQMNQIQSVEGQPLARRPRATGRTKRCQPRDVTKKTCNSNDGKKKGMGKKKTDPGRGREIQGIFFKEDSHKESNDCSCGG
# [20] = biological target: Ephrin type-A receptor 4 (Homo sapiens) (UniProt P54764); conditions: at 1 µM
# Chain of Tyrosine-protein kinase CSK (Homo sapiens) (P41240 2-450 limits assumed): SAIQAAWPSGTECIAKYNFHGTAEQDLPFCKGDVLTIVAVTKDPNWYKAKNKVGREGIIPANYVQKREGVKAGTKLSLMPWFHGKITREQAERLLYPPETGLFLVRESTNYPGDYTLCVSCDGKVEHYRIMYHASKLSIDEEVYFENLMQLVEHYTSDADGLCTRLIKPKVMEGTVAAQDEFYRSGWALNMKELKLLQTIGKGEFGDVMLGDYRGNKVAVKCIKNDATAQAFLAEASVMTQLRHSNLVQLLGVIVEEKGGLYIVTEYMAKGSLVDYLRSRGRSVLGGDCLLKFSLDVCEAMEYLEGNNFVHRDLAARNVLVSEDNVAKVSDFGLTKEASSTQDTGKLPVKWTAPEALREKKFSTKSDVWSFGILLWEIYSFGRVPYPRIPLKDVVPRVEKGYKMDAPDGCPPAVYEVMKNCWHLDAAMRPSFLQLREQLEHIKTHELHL
SMILES,inhibition [1] [%],inhibition [2] [%],inhibition [3] [%],inhibition [4] [%],inhibition [5] [%],inhibition [6] [%],inhibition [7] [%],inhibition [8] [%],inhibition [9] [%],inhibition [10] [%],inhibition [11] [%],inhibition [12] [%],inhibition [13] [%],inhibition [14] [%],inhibition [15] [%],inhibition [16] [%],inhibition [17] [%],inhibition [18] [%],inhibition [19] [%],inhibition [20] [%]
CC(=O)NCc1cccc(C#Cc2cncnc2Nc2ccc(OCc3cccc(F)c3)c(Cl)c2)c1,-2.55,1.32,1.46,61.2,75.8,10.4,54.2,24,42.1,-1.44,0.3,1.41,1.74,-3.31,-4.19,-2.09,0.64,-2.22,0.63,
CNC(=O)c1cccc(C#Cc2cncnc2Nc2ccc(OCc3cccc(F)c3)c(Cl)c2)c1,3.24,0.18,4.52,62.1,82.2,13.8,62.1,25.9,45.7,1.03,4.1,-0.69,1.65,2.11,-0.11,1.08,0.39,5.81,3.54,6.8
CC(C)COC(=O)c1ccc2c(c1)/C(=C/Nc1ccc(S(N)(=O)=O)cc1)C(=O)N2,-1.85,-1.05,2.05,1.64,4.58,-0.29,0.49,-1.62,-0.46,-1.76,-2.28,-2.38,3.71,-3.29,-3.24,-2.74,0.31,-1.11,-3.84,1.79
CNC(=O)c1cncc(/C=C/c2ccccc2Cl)c1,6,-0.31,6.62,2.35,6.18,1.57,10.9,1.06,7.25,-0.23,5.34,1.14,-0.51,3.31,2.6,1.03,1.99,3.99,-0.8,15
COc1ccc(-c2oc3ncnc(N)c3c2-c2ccc(NC(=O)Nc3cc(C(F)(F)F)ccc3F)cc2)cc1,61,56.3,87.3,2.43,2.22,3.73,6.19,4.81,7.85,1.19,3.03,-0.45,7.47,87.9,95.7,82.1,87.1,87.3,85.7,87.6
CS(=O)(=O)CCNCc1coc(-c2ccc3ncnc(Nc4ccc(OCc5ccccc5)cc4)c3c2)c1,5.24,1.75,1.8,80.3,92.2,30.6,82.5,39.1,76,2.61,10.3,-2.4,4.59,2.56,0.15,7.79,5.01,8.01,3.86,5.86
Fc1ccc(-c2cc(-c3c[nH]nc3-c3ccccn3)ccn2)cc1,6.45,1.07,1.14,0.04,1.67,3.93,8.78,4,7.94,3.06,5.56,-1.9,6.43,1.25,0.94,3.9,4.31,11.9,3.6,14.8

# From ChEMBL document CHEMBL1961873, “Compounds: GSK PKIS; Assays: Nanosyn kinase panel” (2012)
